This is an account of results in PubChem BioAssay (NCATS).

The structures appear in SMILES notation. Records with an inconclusive call do not appear. Active and inactive are the calls of the source. Unless noted, the call rests on the fitted dose curve; in most records, active means well fitted curve in either direction with a large enough effect (not every such curve was filed as active); inconclusive means small, poorly fitted or top-dose-only effect, or another doubt; inactive means flat fitted curve, though single readings scatter.

Chain of Glucocorticoid receptor (Homo sapiens) (P04150 whole entry, looked up): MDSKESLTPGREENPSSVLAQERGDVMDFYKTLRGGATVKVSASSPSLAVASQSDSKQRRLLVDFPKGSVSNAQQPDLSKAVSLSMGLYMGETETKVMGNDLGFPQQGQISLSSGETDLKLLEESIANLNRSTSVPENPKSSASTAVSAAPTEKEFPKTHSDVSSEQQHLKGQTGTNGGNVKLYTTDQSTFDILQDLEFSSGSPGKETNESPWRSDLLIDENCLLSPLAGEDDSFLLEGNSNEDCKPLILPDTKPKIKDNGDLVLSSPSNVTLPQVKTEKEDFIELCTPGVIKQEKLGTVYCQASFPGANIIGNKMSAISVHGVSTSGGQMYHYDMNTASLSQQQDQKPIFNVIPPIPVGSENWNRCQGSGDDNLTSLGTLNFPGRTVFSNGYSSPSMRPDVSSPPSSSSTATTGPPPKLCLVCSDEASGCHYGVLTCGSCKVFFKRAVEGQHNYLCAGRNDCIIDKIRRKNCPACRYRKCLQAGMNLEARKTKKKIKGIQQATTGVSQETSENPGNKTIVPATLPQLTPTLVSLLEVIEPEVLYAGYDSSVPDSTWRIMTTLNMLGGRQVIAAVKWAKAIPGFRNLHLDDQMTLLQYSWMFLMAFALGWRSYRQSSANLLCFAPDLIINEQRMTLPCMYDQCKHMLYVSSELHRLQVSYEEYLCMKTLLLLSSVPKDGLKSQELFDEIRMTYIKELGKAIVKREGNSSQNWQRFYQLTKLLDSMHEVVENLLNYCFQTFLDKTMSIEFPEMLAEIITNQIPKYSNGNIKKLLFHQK
Chain of 3',5'-cyclic-AMP phosphodiesterase 4B (Homo sapiens) (Q07343 whole entry, looked up): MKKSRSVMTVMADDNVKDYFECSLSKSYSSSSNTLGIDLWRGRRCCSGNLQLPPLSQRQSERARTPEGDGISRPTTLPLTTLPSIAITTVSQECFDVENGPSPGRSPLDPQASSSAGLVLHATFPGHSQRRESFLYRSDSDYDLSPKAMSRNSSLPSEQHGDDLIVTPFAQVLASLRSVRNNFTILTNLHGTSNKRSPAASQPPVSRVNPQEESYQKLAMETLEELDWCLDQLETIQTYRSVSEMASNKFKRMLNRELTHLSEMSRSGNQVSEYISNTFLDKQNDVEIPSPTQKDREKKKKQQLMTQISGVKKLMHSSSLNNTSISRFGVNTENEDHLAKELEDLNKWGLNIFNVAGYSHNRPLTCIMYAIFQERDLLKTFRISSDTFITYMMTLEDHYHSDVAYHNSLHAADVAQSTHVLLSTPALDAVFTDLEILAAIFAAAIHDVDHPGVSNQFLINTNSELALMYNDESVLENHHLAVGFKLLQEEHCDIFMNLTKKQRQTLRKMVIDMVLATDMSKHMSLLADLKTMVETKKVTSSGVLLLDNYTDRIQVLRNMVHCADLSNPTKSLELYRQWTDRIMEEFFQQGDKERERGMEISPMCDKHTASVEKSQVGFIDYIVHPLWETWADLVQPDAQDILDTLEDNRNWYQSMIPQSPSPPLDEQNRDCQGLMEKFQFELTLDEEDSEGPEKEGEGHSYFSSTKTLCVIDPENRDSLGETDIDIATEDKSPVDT

Tested on in the first test: not listed separately
The test can be described thus: AP1 Signaling Pathway (AID 357).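 Further: ME-180 reporter cells stimulated with EGF at its EC50 level; on the % scale 0 is the no-effect control and ±100 the full control effect.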 As to conditions: ME-180 AP-1-bla reporter, EGF-induced, beta-lactamase ratio, 5 h; series mostly up to 38 µM; activity change, negative = inhibition: at the top concentration. The method in brief: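 Titration-series screen for positive or negative modulators of EC50 EGF-induced signaling in ME-180 cells carrying an AP-1-driven beta-lactamase reporter. After 5 hours at 37 degrees Celsius, CCF4 460nm/530nm emission ratio gave %Activity; AC50 values derived.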
In the case of `COc1ccc2[nH]cc(CCN(C)C)c2c1`, the “activity change, negative = inhibition” value was 19% [at 17.2 µM] (inactive).

Turning to `c1ccc2c3c([nH]c2c1)CNCC3`, the “activity change, negative = inhibition” value was -9.19% [at 17.2 µM] (inactive).

On to `COc1cc(CCN)ccc1O`, for which the “activity change, negative = inhibition” value is -2.45% (inactive).

On to `N[C@H](CP(=O)(O)O)C(=O)O`, for which the “activity change, negative = inhibition” value was -5.12% (inactive).

As to `COc1ccc(CCN)cc1O`, the “activity change, negative = inhibition” value is -1.51% (inactive).

As to `O=C1NCN(c2ccccc2)C12CCN(C[C@H]1COc3ccccc3O1)CC2`, the “activity change, negative = inhibition” value was -10.3% (inactive).

The target in a further test is Cytochrome P450 1A2 (Homo sapiens) (UniProt P05177). The test is described as follows: p450-cyp1a2 (AID 410; calls by dose curve; further: potency means the concentration at half of the fitted maximal effect;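 on activity change, negative = inhibition: -100% = full effect of reference inhibitor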). As to conditions: recombinant CYP1A2, luciferin-ME demethylation, luminescence; series mostly up to 57 µM; activity change, negative = inhibition: at the top concentration. The essentials: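 O-Demethylation of luciferin 6' methyl ether by human CYP1A2 is monitored as luciferase luminescence. Substrate sits at Km (100uM); enzyme is 20nM. Values are scaled to 57 uM furafylline as maximal inhibition.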
Chain of Cytochrome P450 1A2 (Homo sapiens) (P05177 whole entry, looked up): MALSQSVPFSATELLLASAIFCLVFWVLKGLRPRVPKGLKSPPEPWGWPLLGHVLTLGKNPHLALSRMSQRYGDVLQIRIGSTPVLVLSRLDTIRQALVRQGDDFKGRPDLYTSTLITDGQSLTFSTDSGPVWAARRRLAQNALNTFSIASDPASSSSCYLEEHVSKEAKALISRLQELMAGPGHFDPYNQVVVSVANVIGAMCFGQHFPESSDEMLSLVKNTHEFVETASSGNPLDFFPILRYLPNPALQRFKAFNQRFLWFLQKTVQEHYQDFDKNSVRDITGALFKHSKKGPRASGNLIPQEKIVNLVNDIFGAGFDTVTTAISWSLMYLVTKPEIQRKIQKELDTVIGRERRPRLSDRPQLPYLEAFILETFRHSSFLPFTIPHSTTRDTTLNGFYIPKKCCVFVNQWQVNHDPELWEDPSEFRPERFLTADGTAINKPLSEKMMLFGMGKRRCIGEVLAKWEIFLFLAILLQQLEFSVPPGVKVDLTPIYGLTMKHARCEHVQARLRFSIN
On to `CCN(CC)CCO[C@H]1CC[C@@]2(C)C(=CC[C@@H]3[C@H]2CC[C@]2(C)C(=O)CC[C@H]32)C1`, for which the “activity change, negative = inhibition” value was -19.9% (inactive).

`COc1ccc2[nH]cc(CCN(C)C)c2c1`: the Potency is 15.8 µM (active).

As to `N[C@H](CP(=O)(O)O)C(=O)O`, the “activity change, negative = inhibition” value is -7.8% (inactive).

On to `Clc1ccc(C2=CCC[C@H]3CC[C@@H]2N3)cn1`, for which the Potency is 15.8 µM (active).

Tested on in another test: not listed separately
The test can be described thus: NFAT Signaling Pathway (AID 444).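 Further: carbachol stimulus at about its EC50 of 1 µM final; on the % scale 0 is the no-effect control and ±100 the full control effect.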 As to conditions: Jurkat NFAT-bla M1, carbachol, beta-lactamase ratio, 5 h; at 38 µM (top of the series). The essentials:
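Jurkat cells with NFAT-driven β-lactamase reporter and co-expressed M1 receptor, stimulated with carbachol (final 1 uM, ~EC50), compound titration, 5 h at 37 °C. CCF4 loaded 1 h at RT; 460/530 nm ratio gave %activity and AC50.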
With `COc1ccc2[nH]cc(CCN(C)C)c2c1`, the activity change, negative = inhibition was -5.37% (inactive).

In the case of `COc1cc(CCN)ccc1O`, the activity change, negative = inhibition is 5.48% (inactive).

Consider `N[C@H](CP(=O)(O)O)C(=O)O`, for which the activity change, negative = inhibition is 5.18% (inactive).

Turning to `COc1ccc(CCN)cc1O`, the activity change, negative = inhibition is -3.06% (inactive).

For `O=C1NCN(c2ccccc2)C12CCN(C[C@H]1COc3ccccc3O1)CC2`, the activity change, negative = inhibition is 1.71% (inactive).

Tested on in the next test: not listed separately
The test can be described thus: Stat Signaling Pathway (AID 446).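 Further: ME-180 cervical cancer cells given 40 pM IL-6 alongside compound; SIE-controlled beta-lactamase reporter measured as 460/530 nm FRET emission ratio; on the % scale 0 is the no-effect control and ±100 the full control effect.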 As to conditions: ME-180 (cervical carcinoma) SIE beta-lactamase reporter, IL-6 stimulated, 5 h; series mostly up to 38 µM; activity, negative = inhibition: at the top concentration. The essentials:
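FRET read-out (405 nm excitation, 460/530 nm emission) of a beta-lactamase reporter under a STAT-inducible element in ME-180 cervical carcinoma cells. Cells with compound receive 40 pM IL-6 for 5 h. Values are normalised to AC90 stimulation and AC90 JAK-inhibitor controls.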
For `COc1ccc2[nH]cc(CCN(C)C)c2c1`, the call was inactive.

As to `c1ccc2c3c([nH]c2c1)CNCC3`, the “activity, negative = inhibition” value was 9.55% [at 17.2 µM] (inactive).

As to `N[C@H](CP(=O)(O)O)C(=O)O`, the “activity, negative = inhibition” value was -21.6% (inactive).

Consider `O=C1NCN(c2ccccc2)C12CCN(C[C@H]1COc3ccccc3O1)CC2`, for which the “activity, negative = inhibition” value is -1.53% (inactive).

Another test addresses Glucocorticoid receptor (Homo sapiens) (UniProt P04150). The test can be described thus: GR-GFP Redistribution (AID 450;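 active means compounds whose dose series gives a full or clear partial fitted curve of increased nuclear translocation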; further: potency means the concentration at half of the fitted maximal effect). As to conditions: U2OS GR-GFP nuclear translocation, laser cytometry, 2 h.
For `C=CCN1C[C@H](C)N([C@H](c2ccc(C(=O)N(CC)CC)cc2)c2cccc(O)c2)C[C@H]1C`, the Potency is > 46 µM (inactive).

Consider `CN1CC[C@@H]2CN3CCc4cccc(c43)[C@H]2C1`, for which the Potency is > 46 µM (inactive).

For the molecule `COc1cc(CCN)ccc1O`, the Potency was > 46 µM (inactive).

Consider `O[C@@H]1[C@H](O)[C@H]2[C@@H](O)CCN2C[C@@H]1O`, for which the Potency was > 46 µM (inactive).

For the molecule `N[C@@H](Cn1ccc(=O)n(Cc2ccc(C(=O)O)cc2)c1=O)C(=O)O`, the Potency was > 46 µM (inactive).

Consider `Cn1cc(C(=O)C(=O)N[C@H]2CN3CCC2CC3)c2ccccc21`, for which the Potency was > 46 µM (inactive).

For `COc1ccc(CCN)cc1O`, the Potency is > 46 µM (inactive).

For the molecule `CNc1ccc2oc(C[C@H]3O[C@]4(CC[C@H]3C)O[C@H]([C@H](C)C(=O)c3ccc[nH]3)[C@H](C)C[C@H]4C)nc2c1C(=O)O`, the Potency was > 46 µM (inactive).

The target is the same in a further test. The test is described as follows: GR-EFC Redistribution (AID 451; calls by dose curve; further: potency means the concentration at half of the fitted maximal effect). As to conditions: CHO-K1 GR-EFC translocation, beta-gal luminescence, 2 h. The essentials: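 CHO-K1 cells expressing nuclear EA and GR-ED fragments of b-gal; compounds titrated up to 46 uM final, 2 h at 37 C. GR nuclear translocation read as complemented b-gal luminescence after 1 h RT detection.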
As to `N[C@@H](CCCCP(=O)(O)O)C(=O)O`, the Potency is > 46 µM (inactive).

Turning to `COc1ccc2[nH]cc(CCN(C)C)c2c1`, the Potency is > 46 µM (inactive).

Consider `C=CCN1C[C@H](C)N([C@H](c2ccc(C(=O)N(CC)CC)cc2)c2cccc(O)c2)C[C@H]1C`, for which the Potency was > 46 µM (inactive).

Turning to `CN1CC[C@@H]2CN3CCc4cccc(c43)[C@H]2C1`, the Potency was > 46 µM (inactive).

Consider `COc1cc(CCN)ccc1O`, for which the Potency is > 46 µM (inactive).

As to `O[C@@H]1[C@H](O)[C@H]2[C@@H](O)CCN2C[C@@H]1O`, the Potency is > 46 µM (inactive).

Consider `N[C@@H](Cn1ccc(=O)n(Cc2ccc(C(=O)O)cc2)c1=O)C(=O)O`, for which the Potency was > 46 µM (inactive).

With `N[C@H](CP(=O)(O)O)C(=O)O`, the Potency was > 46 µM (inactive).

As for `Clc1ccc(C2=CCC[C@H]3CC[C@@H]2N3)cn1`, the Potency is > 46 µM (inactive).

Regarding `Cn1cc(C(=O)C(=O)N[C@H]2CN3CCC2CC3)c2ccccc21`, the Potency is > 46 µM (inactive).

Regarding `COc1ccc(CCN)cc1O`, the Potency was > 46 µM (inactive).

For `Fc1ccc(C(OCCN2CCN(C/C=C\c3ccccc3)CC2)c2ccc(F)cc2)cc1`, the Potency was > 46 µM (inactive).

Consider `CNc1ccc2oc(C[C@H]3O[C@]4(CC[C@H]3C)O[C@H]([C@H](C)C(=O)c3ccc[nH]3)[C@H](C)C[C@H]4C)nc2c1C(=O)O`, for which the Potency is > 46 µM (inactive).

For a further test, the target named is Mitogen-activated protein kinase 10 (Mus musculus) (UniProt Q61831). The test is described as follows: JNK3 AlphaScreen Assay (AID 530).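 Further: kinase came from lysate of stimulated human HepG2 cells; signal reports phosphorylation of biotinylated GST-cJun 1-79 at Ser73 with 10 µM ATP; on the % scale 0 is the no-effect control and ±100 the full control effect.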 As to conditions: JNK3 lysate, c-Jun phosphorylation; series mostly up to 57.1 µM; activity change, negative = inhibition: at the top concentration. The essentials: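 Activity was read by AlphaScreen after JNK3-containing HepG2 lysate (cytokine pre-activated) phosphorylated biotinylated GST-cJun with 10 uM ATP at room temperature. Phospho-Ser73 cJun antibody with Protein-A acceptor beads provided detection.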
Take `N[C@@H](CCCCP(=O)(O)O)C(=O)O`: the “activity change, negative = inhibition” value was 8.59% (inactive).

Consider `CCN(CC)CCO[C@H]1CC[C@@]2(C)C(=CC[C@@H]3[C@H]2CC[C@]2(C)C(=O)CC[C@H]32)C1`, for which the “activity change, negative = inhibition” value was 3.32% (inactive).

Take `COc1ccc2[nH]cc(CCN(C)C)c2c1`: the “activity change, negative = inhibition” value was 24.8% (inactive).

For the molecule `CN1CC[C@@H]2CN3CCc4cccc(c43)[C@H]2C1`, the “activity change, negative = inhibition” value was -10.4% (inactive).

On to `COc1cc(CCN)ccc1O`, for which the “activity change, negative = inhibition” value is -2.19% (inactive).

For the molecule `N[C@@H](Cn1ccc(=O)n(Cc2ccc(C(=O)O)cc2)c1=O)C(=O)O`, the “activity change, negative = inhibition” value was 18% (inactive).

Consider `Clc1ccc(C2=CCC[C@H]3CC[C@@H]2N3)cn1`, for which the “activity change, negative = inhibition” value is -8.12% (inactive).

Consider `Cn1cc(C(=O)C(=O)N[C@H]2CN3CCC2CC3)c2ccccc21`, for which the “activity change, negative = inhibition” value was -12.1% (inactive).

For `O=C1NCN(c2ccccc2)C12CCN(C[C@H]1COc3ccccc3O1)CC2`, the outcome was inactive.

For `Fc1ccc(C(OCCN2CCN(C/C=C\c3ccccc3)CC2)c2ccc(F)cc2)cc1`, the “activity change, negative = inhibition” value is 34.5% (inactive).

Consider `CNc1ccc2oc(C[C@H]3O[C@]4(CC[C@H]3C)O[C@H]([C@H](C)C(=O)c3ccc[nH]3)[C@H](C)C[C@H]4C)nc2c1C(=O)O`, for which the “activity change, negative = inhibition” value is -7.92% (inactive).

The target of another test is 3',5'-cyclic-AMP phosphodiesterase 4B (Homo sapiens) (UniProt Q07343). The test can be described thus: qHTS Assay for Inhibitors of PDE-IV (AID 607; active means well fitted activation curve with a large enough effect in the main read-out, with a control signal flat, not every such curve was filed as active; further: % of control where 0% means no effect). As to conditions: HEK293 ACTOne CNG channel cells, membrane potential fluorescence; series mostly up to 22.9 µM; activation (PDE inhibition): at the top concentration. The method in brief:
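Cell-based read-out of cAMP via a modified cyclic nucleotide-gated channel and membrane potential dye (535/590 nm) in HEK293 cells expressing PDE4 endogenously. Compounds tested up to 22.9 uM final; 100 uM RO 20-1724 reference.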
Background: Quantitative high-throughput screening tests each substance at several concentrations.
For the molecule `N[C@@H](CCCCP(=O)(O)O)C(=O)O`, the “activation (PDE inhibition)” value is 7.41% (inactive).

With `CCN(CC)CCO[C@H]1CC[C@@]2(C)C(=CC[C@@H]3[C@H]2CC[C@]2(C)C(=O)CC[C@H]32)C1`, the “activation (PDE inhibition)” value is -14.2% (inactive).

Turning to `COc1ccc2[nH]cc(CCN(C)C)c2c1`, the “activation (PDE inhibition)” value is 1.88% (inactive).

`C=CCN1C[C@H](C)N([C@H](c2ccc(C(=O)N(CC)CC)cc2)c2cccc(O)c2)C[C@H]1C`: the “activation (PDE inhibition)” value is -18.5% (inactive).

On to `COc1cc(CCN)ccc1O`, for which the “activation (PDE inhibition)” value is -13.9% (inactive).

Take `N[C@H](CP(=O)(O)O)C(=O)O`: the “activation (PDE inhibition)” value is -1.05% (inactive).

`COc1ccc(CCN)cc1O`: the “activation (PDE inhibition)” value was 4.34% (inactive).

Turning to `O=C1NCN(c2ccccc2)C12CCN(C[C@H]1COc3ccccc3O1)CC2`, the Potency result was “inactive”.
